Potency data for 32 compounds are collected here from PubChem BioAssay (NCATS).

The structures appear in SMILES notation. Inconclusive results are not listed. Where a call stands in place of a potency, no number is given. Activity calls are given as the source filed them. Calls follow the shape of the dose curve; as a rule, active = well fitted inhibition curve with a large enough effect; inconclusive = small, poorly fitted or top-dose-only effect; inactive = flat fitted curve, though single readings scatter.
Potency is read from the fitted curve at half-maximal effect.

One test concerns MCC-26. As to the kind of experiment: qHTS assay to identify novel small-molecules to repurpose for Merkel cell carcinoma treatment (AID 1296009). Also: nearly all actives have a fitted effect of over 60% in size. The note with it: MCC and control cell lines, CellTiter-Glo viability, 72 h; series mostly up to 46 µM. The gist of the method: (§1)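 Luminescence from CellTiter-Glo, read 10 min after addition at room temperature, reported viability following a 72 hr, 37 degree celsius treatment with NPC or MIPE compounds in titration; values normalized to plate controls.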
Background: In qHTS, concentration-response curves come from the screen itself.
With `COC(=O)c1nc(Cl)c(Cl)nc1N`, the Potency was 8.41 µM (active). For the compound `O=C(O)/C=C\C(=O)O`, the Potency entry was “inactive”. Take `O=C(O)Cc1ccc(-c2ccccc2)cc1`: the Potency result was “inactive”. Regarding `CC(C)(C)c1nnc(NS(=O)(=O)c2ccc(N)cc2)s1`, the Potency result was “inactive”. Consider `C#C[C@]1(O)CC[C@H]2[C@@H]3CCc4cc(O)ccc4[C@H]3CC[C@@]21C`, for which the Potency entry is “inactive”. On the same count and under the same terms, the entry for `O=C1CN(/N=C/c2ccc([N+](=O)[O-])o2)C(=O)N1` is “inactive”; for `Oc1c(Br)cc(Br)c2cccnc12` it is “inactive”.

For the compound `O=c1[nH]c2ccccc2n1CCCN1CCN(C(c2ccccc2)c2ccccc2)CC1`, the Potency result was “inactive”. As for `O=C(OCc1ccccc1)c1ccccc1`, the Potency entry was “inactive”.

For the compound `[O-][n+]1ccccc1SSc1cccc[n+]1[O-]`, the Potency was 0.146 µM (active).

As to `O=C(O)c1ccccc1Nc1cccc(C(F)(F)F)c1`, the Potency entry was “inactive”.

Turning to `CCCCCCCC/C=C/C(=O)O`, the Potency entry is “inactive”.

On to `Nc1ccc(C(=O)O)c(O)c1`, for which the Potency entry was “inactive”. Take `Nc1ccc(O)c([N+](=O)[O-])c1`: the Potency entry is “inactive”.

In the case of `O=Cc1ccc(O)c(O)c1O`, the Potency result is “inactive”.

The next test has as its system MKL-1. The description is as above. The note with it: MCC and control cell lines, CellTiter-Glo viability, 72 h; series mostly up to 46 µM. In outline: as §1
Turning to `COC(=O)c1nc(Cl)c(Cl)nc1N`, the Potency is 1.33 µM (active). The same measure, in the same setting: then `O=C(O)Cc1ccc2c(c1)C(=O)c1ccccc1CO2`, with “inactive”; and `O=C(O)/C=C\C(=O)O`, with “inactive”; and `CN(C)[C@@H]1C(=O)C(C(=O)NCN2CCCC2)=C(O)[C@@]2(O)C(=O)C3=C(O)c4c(O)cccc4[C@@](C)(O)C3C[C@@H]12` (some centres not stated), with “inactive”.

Regarding `Cc1[nH]cnc1CN1CCc2c(c3ccccc3n2C)C1=O`, the Potency entry is “inactive”. In the case of `O=C(O)Cc1ccc(-c2ccccc2)cc1`, the Potency result is “inactive”. `CNC(=O)c1c(I)c(NC(=O)CCCCC(=O)Nc2c(I)c(C(=O)O)c(I)c(C(=O)NC)c2I)c(I)c(C(=O)O)c1I`: the Potency entry is “inactive”.

For `COc1cccc2c1C(=O)c1c(O)c3c(c(O)c1C2=O)C[C@@](O)(C(=O)CO)C[C@@H]3O[C@H]1C[C@H](N)[C@H](O[C@@H]2CCCCO2)[C@H](C)O1`, the Potency was 0.0944 µM (active). As to `N=C1N=C(N)c2cc3ccccc3cc21`, the Potency was 38.6 µM (active). For the compound `O=C(CCN1CCN(CCO)CC1)N1c2ccccc2Sc2ccc(C(F)(F)F)cc21`, the Potency entry was “inactive”.

Take `CC(C)(C)c1nnc(NS(=O)(=O)c2ccc(N)cc2)s1`: the Potency result is “inactive”. As for `COC(=O)C1=C(C)NC(C)=C(C(=O)OCC(C)=O)C1c1ccccc1[N+](=O)[O-]` (configuration not stated), the Potency is 21.1 µM (active). Consider `CCCCCCCCCCCCOCCO`, for which the Potency entry was “inactive”.

As to `CCCCCCCCCCCCCCCC(=O)OC(C)C`, the Potency result was “inactive”. In the case of `COC(=O)C1=C(C)NC(C)=C(C(=O)OCC(C)C)C1c1ccccc1[N+](=O)[O-]` (configuration not stated), the Potency is 21.1 µM (active). The same measure, in the same setting: the figure for `Oc1c(Br)cc(Br)c2cccnc12` is 11.9 µM (active). With `COc1ccnc2c1CCCCC2S(=O)c1nc2ccccc2[nH]1` (configuration not stated), the Potency result was “inactive”. Take `CCCCC1C(=O)N(c2ccccc2)N(c2ccc(O)cc2)C1=O` (configuration not stated): the Potency is 1.5 µM (active). Turning to `Cc1c(N)c(=O)n(-c2ccccc2)n1C`, the Potency entry was “inactive”. Regarding `O=C(OCc1ccccc1)c1ccccc1`, the Potency entry is “inactive”.

Consider `[O-][n+]1ccccc1SSc1cccc[n+]1[O-]`, for which the Potency is 0.231 µM (active). For the compound `O=C(O)c1ccccc1Nc1cccc(C(F)(F)F)c1`, the Potency entry was “inactive”. On to `CC1(C)S[C@@H]2[C@H](NC(=O)[C@H](N)c3ccccc3)C(=O)N2[C@H]1C(=O)O`, for which the Potency result is “inactive”.

For the compound `CC(C(=O)O)c1ccc(C(=O)c2ccccc2)s1` (configuration not stated), the Potency entry is “inactive”.

Take `CCCCCCCC/C=C/C(=O)O`: the Potency result was “inactive”. For `CC(=O)c1ccc(OCC(=O)N2CCCCC2)cc1`, the Potency entry is “inactive”. Turning to `Nc1ccc(C(=O)O)c(O)c1`, the Potency entry was “inactive”.
